Measurements reported in PubChem BioAssay (NCI).
The panel holds about 83,000 compounds, 20% with a hit somewhere; the sample as a whole holds those more often.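 Activity criterion: percent growth below 10, measured after cells in 96-well plates were exposed to a single compound concentration for 48 hours.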 A number with no mark means an inactive call. Calls of active or inactive are those of the source.

Tested on: SK-MEL-5 melanoma
Assay: NCI-60 one-dose screen, 48 h (100 = growth as untreated, 0 = no growth, -100 = all killed)
Conditions: 10 µM

| SMILES | growth |
| --- | --- |
| CCOS(=O)(=O)c1c(C(C)C)cc(C(C)C)cc1C(C)C | 100% |
| CC(C)CCN(CCC(C)C)CC(=O)Nc1ccc(S(=O)(=O)c2ccc(NC(=O)CN(CCC(C)C)CCC(C)C)cc2)cc1 | 47% |
| O=C(N/N=C/c1cc([N+](=O)[O-])ccc1O)c1cccc2ccccc12 | 39.1% |
| COc1cc(Cc2cc(-c3ccccc3)n[nH]c2=O)cc(OC)c1OC | 50.4% |
| C1CN(CC2CCC(CN3CCOCC3)O2)CCO1 (stereo unspecified) | 105% |
| Cc1cc(=O)n2nnc3cc(Cl)c(Cl)cc3n12 | 110% |
| CC(=O)N[C@H](C(=O)N[C@@H](CCCNC(=N)N)C(=O)N[C@@H](CCCCN)C(=O)N[C@@H](CCCNC(=N)N)C(=O)N[C@]1(C)CCCCCC/C=C\CCC[C@@](C)(C(=O)N[C@@H](CCCNC(=N)N)C(=O)N[C@@H](CCC(=O)O)C(=O)N[C@@H](CC(C)C)C(=O)N[C@H](C(=O)N[C@@H](CCC(=O)O)C(N)=O)C(C)C)NC(=O)[C@H](CCC(N)=O)NC(=O)[C@H](CC(C)C)NC(=O)[C@H](CC(C)C)NC(=O)[C@H](CCCNC(=N)N)NC(=O)[C@H](CCCNC(=N)N)NC(=O)[C@H](CC(C)C)NC1=O)C(C)C | -68.8% (active) |
| Cc1ccc(/C=C2/C(=O)N(C)c3ccc(S(=O)(=O)Nc4ccc(C(C)(C)C)cc4)cc32)s1 | 89.4% |
| CC(=O)[C@H]1CC[C@]2(C)[C@@H]1CC[C@@H]1[C@@]3(C)CC(CCC#N)(CCC#N)C(=O)C(C)(C)[C@@H]3CC[C@]12C | 86.6% |
| O=C(CCn1cnc2c(cc(-c3ccccc3)n2-c2ccccc2)c1=O)Nc1ccc(F)cc1 | 77.5% |
| Cc1c(Cl)cccc1NC(=O)CN1CCOCC1 | 101% |
| CC(C)(C)OC(=O)CN1CCc2c(sc3ncnc(N/N=C/c4cccc5ccccc45)c23)C1 | 11.1% |
| CCn1c(SCc2ccc(C)cc2)nnc1-c1nn(-c2ccc(Cl)cc2Cl)c(-c2ccc(Cl)cc2)c1C | -92.3% (active) |
| O=C(Nc1nc(-c2ccccc2)nc2c1sc(=S)n2-c1ccccc1)C(F)(F)F | 90.4% |
| Cc1c[nH]c(=O)n(Cc2nnc(CCC(=O)c3nc4ccccc4[nH]3)o2)c1=O | 13.2% |
| CCCCN(CCCC)C(=O)[C@H](CC)[C@@H]1CC[C@@H](C)[C@@H]([C@H](C)[C@@H](O)[C@@H](C)C(=O)[C@H](CC)C2O[C@]3(C=CC(=O)[C@]4(CC[C@@](C)([C@H]5CC[C@](O)(CC)[C@H](C)O5)O4)O3)[C@H](C)C[C@@H]2C)O1 (stereo partly specified) | 18% |

| SMILES | growth |
| --- | --- |
| CCN(CC)CCOc1cccc2c1C(=O)c1ccccc1C2=O | 93.7% |
| COc1cc(OC)c2c(=O)c(O)c(-c3ccccc3)oc2c1 | 72.4% |
| COc1ccc(-c2cc(-c3ccccc3)nc(SCCCC(=O)NO)n2)cc1 | -57.8% (active) |
| COc1cc(-c2nn(-c3ccc(NC(=O)NCCNS(=O)(=O)c4ccc(F)cc4)cc3)cc2-c2ccncc2)ccc1Cl | -63.6% (active) |
| Cc1[nH]c2ccccc2c1/C=N/Nc1ncnc2sc3c(c12)CCN(CC(=O)OC(C)(C)C)C3 | 60.8% |
| O=C1CSC(=S)N1/N=C/c1ccc(Cl)s1 | 97% |
| O=C(CC(CC(=O)c1ccccc1)c1ccccc1O)c1ccccc1 | 88.6% |
| CCOC(=O)c1cc(C(=O)c2cc(OC)cc(OC)c2)n2nc(C)ccc12 | 30.6% |
| CCCc1cn(CC(=O)Nc2nc3ccccc3s2)nn1 | 99.5% |
| CC(CN(C)C)Oc1ccc(OC(C)CN(C)C)c2c1C(=O)c1ccccc1C2=O (stereo unspecified) | 69.1% |
| COc1cc(-c2nn(-c3cccc(NC(=O)NCCNC(=O)c4cccc(C(F)(F)F)c4)c3)cc2-c2ccncc2)ccc1Cl | 7.16% (active) |
| Cc1ccc(NCCNCC(C)(C)O)c2c(=O)c3ccc(Cl)cc3sc12 | 44.2% |
| CNS(=O)(=O)Oc1ccc(-c2sc3cc(OS(=O)(=O)NC)ccc3c2C(=O)c2ccc(OCCN3CCCCC3)cc2)cc1 | 49.7% |
| CN(C)CCOc1ccccc1NC1=C(Cl)C(=O)C(Nc2ccccc2OCCN(C)C)=C(Cl)C1=O | 93.6% |
| COc1cc(-c2nn(-c3cccc(NC(=O)CCNc4ccc(N5CCOCC5)cc4)c3)cc2-c2ccncc2)ccc1Cl | -40.5% (active) |
